# Screening results: PubChem, National Center for Advancing Translational Sciences (NCATS)
# Vaccinia Venus: vaccinia inhibition (Venus reporter); Potency, µM (top dose mostly 36.5 µM), inactives show at the highest dose activity change, negative = inhibition, most hits filed as inhibitors; Vaccinia virus Venus reporter expression, fluorescence; 0.46% of 330,000 active; calls by dose curve; tested in A549 cells; further: potency means the concentration at half of the fitted maximal effect; nearly all actives have a fitted effect of over 30% in size
# MARV entry inh: inhibitors of Marburg virus binding or cell entry; Marburg virus pseudotyped entry inhibition, cell reporter; AID 540276; 1.8% of 300,000 active; Potency, µM (series often up to 37.8 µM), for the others: at the highest dose activity change, negative = inhibition, usual class: inhibitors; calls by dose curve; tested in HEK293 cells; further: potency means the concentration at half of the fitted maximal effect
# VACV mCherry inh: inhibitors of vaccinia virus infection (mCherry reporter signal); Vaccinia virus mCherry reporter infection, fluorescence; 0.63% of 310,000 active; Potency, µM (highest dose often 36.5 µM), without a hit: at the highest dose activity change, negative = inhibition, most hits filed as inhibitors; calls by dose curve; tested in A549 cells; further: potency means the concentration at half of the fitted maximal effect; nearly all actives have a fitted effect of over 35% in size
# HCMV antiviral: inhibitors of human cytomegalovirus; 4.5% of 410,000 active; activity change, negative = inhibition, % at 57.5 µM; AID 1259415; HFF cells, HCMV-luciferase reporter, 72 h; stronger effect = lower value; in the data active means activity change below about -60%; inconclusive means no clear call, values can overlap the other calls; inactive means above about -39%
#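 Compounds were evaluated in HFFs infected with an HCMV luciferase reporter virus (MOI 1 PFU/cell). Luciferase in lysates collected 72 h post infection served as the replication measure.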
# Lassa entry inh: blocks Lassa virus binding to or entry into cells. Lassa virus pseudotype entry inhibition, cell reporter. Potency, µM (doses to about 37.9 µM), for the others: at the highest dose activity change, negative = inhibition, hits mostly inhibitors. 1.2% of 300,000 active. AID 540256; calls by dose curve; tested in HEK293 cells; further: potency means the concentration at half of the fitted maximal effect; nearly all actives have a fitted effect of over 50% in size
# FMDV antiviral: blocks foot and mouth disease virus. FMDV antiviral cell-based qHTS. Potency, µM (highest dose often 57.9 µM), inactives show top-dose activity change, negative = inhibition, most hits filed as inhibitors. 1.2% of 410,000 active. AID 1159524; calls by dose curve; tested in HEK293T cells; further: read-out not given here; potency means the concentration at half of the fitted maximal effect; nearly all actives have a fitted effect of over 45% in size
# * hit, by the source's call; i = inactive; ? = inconclusive; . = no result shown; [ ] = remark or other dose. Hits are enriched below; roughly 6.5% of the tested compounds scored in any of these assays. On the % scale 0 is the no-effect control and ±100 the full control effect.
SMILES,Vaccinia Venus,MARV entry inh,VACV mCherry inh,HCMV antiviral,Lassa entry inh,FMDV antiviral
Cc1ccc(NC(=O)COC(=O)C2CCN(c3ccc(C(F)(F)F)cn3)CC2)cc1,.,.,.,-73*,.,-2%
COc1ccc(NC(C)=[N+](C)CCNS(=O)(=O)c2ccc(Cl)cc2)cc1Cl,.,.,.,44,.,-6%
COc1ccc(-c2ccc(C(=O)N(C)Cc3csc(C)n3)c(N3CCC(N4CCc5ccccc5C4)CC3)n2)cc1,10%,.,-9%,.,.,52%
Cc1ccc(N(C)S(=O)(=O)c2cccc(C(=O)Nc3ccc(C)cn3)c2)cc1,-23%,?,-26%,-23,?,40µM*
COc1ccc(O)c(/C=N/NC(=O)CCC(=O)Nc2ccc(F)cc2)c1,-16%,0%,-2%,60,-1%,7%
COc1ccccc1NC(=O)COc1ccc(Br)cc1CNC1CCCC1,-6%,5.6µM*,-19%,-18,.,-27%
O=C(COC(=O)c1ccc2ccccc2n1)Nc1cccc(S(=O)(=O)NC2=NCCCCC2)c1,.,2%,.,86,6%,16%
CCCC(C(=O)NC1CCCC1)N(C(=O)Cn1nnc(-c2ccc(C)o2)n1)C1CCCC1 (centres undefined),.,26µM*,.,8,?,-13%
CCc1ccc(Nc2n[n+](-c3ccccc3)c(-c3ccc(N(CC)CC)cc3)s2)cc1,11µM*,.,?,-93*,.,?
Cc1noc(C)c1C(=O)N1CCC1(C)C(=O)NS(=O)(=O)c1ccc(F)cc1F (centres undefined),-6%,.,52%,-12,.,-9%
Oc1cccc(/C=N/Nc2cc(N3CCOCC3)nc(N3CCOCC3)n2)c1,?,2.6µM*,?,19,?,-13%
CNC(=O)c1ncccc1Nc1nc(Nc2cc3c(cc2OC)CCCN3C(=O)CN(C)C)nc2[nH]ccc12,.,.,.,.,4µM*,.
Cc1cnc(-n2ncc(C(=O)NCCc3cccnc3)c2C)nc1-c1ccc(F)cc1,-13%,.,i,.,.,6%
CCOC(=O)C1CCCN(C(=O)Cn2ncc3c(C)n(Cc4ccccc4Cl)c(C)c3c2=O)C1 (centres undefined),-18%,0%[46.1 µM],-9%,4,0%[46.1 µM],?
O=C(Nc1cccc(Cl)c1)Nc1ccc(Br)cc1F,?,?,?,-69*,?,-19%
COc1ccccc1C(=O)N1c2ncnn2C2(CCCCC2)[C@@H]2CCCC[C@@H]21,-6%,-9%[46.1 µM],-13%,-5,2%[46.1 µM],-16%
COc1cccc(/C=C/C(=O)c2ccc[nH]2)c1,?,-21%,?,-87*,?,29%
O=C(Cc1cccs1)N1CCCC(c2nc3c(nnn3Cc3cccc(Cl)c3)c(=O)[nH]2)C1 (centres undefined),.,6%,.,23,?,?
O=C(Nc1ccc(-n2cccn2)cc1)C1CCCCN1Cc1cccc2c1OCO2 (centres undefined),.,.,.,-68*,.,-16%
S=C(NCCC1=CCCCC1)NCc1ccco1,-16%,-27%[46.1 µM],-25%,11,?,33%
Cc1ccc(C(=O)c2c(C)oc3c2C(=O)C(=O)c2ccccc2-3)cc1,?,7.9µM*,.,.,7.1µM*,?
CCc1ccc(CCC(=O)N2CCN(S(=O)(=O)c3sc(C(=O)O)c(C)c3C(=O)O)CC2)cc1,0%,0%,-9%,-11,5%,-7%
CCN1CCN(c2c(Cl)cccc2NC(=O)c2cc3ccccc3o2)CC1,.,.,.,-15,.,?
NC(=NCCc1ccccc1)c1cccc([N+](=O)[O-])c1,.,.,.,24,.,-11%
CC(C)n1cc(NC(=O)COc2ccccc2Cl)cn1,3%,11%[46.1 µM],-9%,-61*,3%[46.1 µM],23%
SMILES,Vaccinia Venus,MARV entry inh,VACV mCherry inh,HCMV antiviral,Lassa entry inh,FMDV antiviral
Cc1noc(/C=C/c2cccnc2)c1[N+](=O)[O-],.,.,.,-98*,.,14µM*
CCCCN1CC(N2CCN(C3CCN(C)CC3)CC2)CS1(=O)=O (centres undefined),2%,.,37%,-18,?,-11%
Nc1ccn([C@@H]2O[C@H](CNCc3cnc(N4CCOCC4)s3)[C@@H](O)[C@H]2O)c(=O)n1,-14%,.,-12%,-3,.,-8%
Brc1c(-c2ccccc2)nc2n1Cc1ccccc1-2,-12%,?,i,-84*,?,-13%
CC(C)(CO)NCc1ccccc1OCC(=O)Nc1ccccc1,-9%,-6%,-25%,10,10%,.
O=C(CN1C(=O)CSc2ccc(S(=O)(=O)N3CCOCC3)cc21)NCCc1ccccc1,-14%,.,i,10,.,15%
CN=c1scc(-c2ccc(F)cc2)n1/N=C/c1ccc(O)c(O)c1,-18%,18µM*,?,-67*,?,1.3µM*
Cc1ccc(C)c(N2CCN(Cc3nnc(-c4ccc5c(c4)OCO5)o3)CC2)c1,-17%,-21%[46.1 µM],-5%,20,12%[46.1 µM],1%
O=C(COc1ccc(CO)cc1Cl)Nc1ccc(F)cc1,.,6.5µM*,.,55,?,-41%
Cc1cc(=O)oc2cc(OCC(=O)Nc3c(Cl)cccc3C(F)(F)F)ccc12,13%,?,i,-30,?,-20%
O=C(CCn1cnc2ccccc21)N/N=C/C=C/c1ccccc1,-13%,?,i,0,-8%[46.1 µM],-20%
C[C@H](NC(=O)c1[nH]cnc1C(=O)Nc1cccc(Cl)c1)c1ccccc1,?,.,-19%,?,.,-2%
CC(=O)Nc1ccc(/C(C)=N/NS(=O)(=O)c2ccccc2)cc1,-2%,-1%,-10%,-18,-1%,42%
NC(=O)CC(NC(=O)Cc1ccc(Br)cc1)c1ccc(N2CCC(Cc3ccccc3)CC2)c([N+](=O)[O-])c1 (centres undefined),11µM*,.,?,-15,.,?
O=C1c2ccccc2C(=O)C12OC2c1ccc(Cl)cc1Cl (centres undefined),0%,?,-14%,-9,12%,28µM*
CCC(C)C(=O)N1CCc2cc(-c3csc(N)n3)ccc21 (centres undefined),?,?,?,109,-3%,13%
Cc1noc(C)c1COc1ccccc1C(=O)N1CCN(S(=O)(=O)c2ccccc2Br)CC1,.,.,.,-86*,.,?
COc1cc(C(=O)OCCCN2CCCN(CCCOC(=O)c3cc(OC)c(OC)c(OC)c3)CC2)cc(OC)c1OC,-9%,5.2µM*,-6%,171,?,-15%
Cc1c(C(=O)N2CCCCC2c2cccnc2)sc2ncnc(NCc3cccs3)c12 (centres undefined),-28%,.,-6%,.,.,8%
Cc1ccc(-n2c(O)c(C=NCc3ccccn3)c3ccccc3c2=O)cc1,-24%,0%,-2%,-65*,-8%,-21%
CC(=O)Oc1ccc(Cn2c(C)c(C(=O)NC3CC3)sc2=O)cc1,-8%,.,12%,105,.,-19%
CCOC(=O)c1sc(NC(=O)CSc2n[nH]c(-c3ccccc3)n2)c(C#N)c1C,?,?,?,-32,-13%,0%
CCC(=O)N(CCC(Cc1ccccc1)c1ccc2c(c1)OCO2)Cc1ccccc1F (centres undefined),?,13µM*,?,-25,?,?
CCN1C(=NCc2ccco2)N[C@@H](c2ccccc2)[C@H](C(=O)OC)[C@H]1C,.,13%[14.2 µM],.,.,.,.
